PubChem BioAssay (NCI)
The panel holds about 83,000 compounds, 20% with a hit somewhere; the sample as a whole holds those more often.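 Percent growth is the endpoint: 0 to 100 indicates growth inhibition (40 means 60% inhibition), 0 means no net growth, and negative values indicate cell death.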 The source made the active and inactive calls. Rule for the calls: active = growth percent below 10; inactive = the rest.

Tests used:
Experiment in all cases: NCI-60 one-dose screen, 48 h (100 = growth as untreated, 0 = no growth, -100 = all killed)
Settings in all cases: 10 µM unless noted
HCT-15 colon = test system: HCT-15 colon
HT29 colon = test system: HT29 colon
SNB-75 CNS = test system: SNB-75 CNS
SNB-19 CNS = test system: SNB-19 CNS
U251 CNS = test system: U251 CNS
PC-3 prostate = test system: PC-3 prostate
SK-MEL-5 melanoma = test system: SK-MEL-5 melanoma
UACC-62 melanoma = test system: UACC-62 melanoma
LOX IMVI melanoma = test system: LOX IMVI melanoma
SK-MEL-28 melanoma = test system: SK-MEL-28 melanoma

Measured: growth

CC/C(=C(\c1ccc(O)cc1)c1ccc(OCCN(C)CCN(C)C(=O)CCC(=O)c2c(C)[nH]c(/C=C3\N=C(c4ccc[nH]4)C=C3OC)c2C)cc1)c1ccccc1
inactive: HCT-15 colon 34.3% | HT29 colon 15.5% | SNB-75 CNS 92.4% | SNB-19 CNS 108% | U251 CNS 63.2% | PC-3 prostate 61.4% | SK-MEL-5 melanoma 78.2% | UACC-62 melanoma 14.2% | LOX IMVI melanoma 33.6% | SK-MEL-28 melanoma 61.7%

CCCCCCCC/C=C\CCCCCCCCOc1ccccc1CCOP(=O)(O)OCC[N+](C)(C)C
active: PC-3 prostate 0.679%
inactive: HCT-15 colon 46.7% | HT29 colon 10.9% | SNB-75 CNS 55.4% | SNB-19 CNS 20.1% | U251 CNS 13.3% | SK-MEL-5 melanoma 69.5% | UACC-62 melanoma 54.2% | LOX IMVI melanoma 60.6% | SK-MEL-28 melanoma 89.1%

O=C(CN1CCOCC1)Nc1ccc(-c2nc3ccccc3s2)cc1
inactive: HCT-15 colon 93.7% | HT29 colon 103% | SNB-75 CNS 100% | SNB-19 CNS 101% | U251 CNS 89.5% | PC-3 prostate 93% | SK-MEL-5 melanoma 92.7% | UACC-62 melanoma 100% | LOX IMVI melanoma 99.9% | SK-MEL-28 melanoma 102%

COc1ccc(-c2nc3sccn3c2-c2ccnc(NCCCNS(=O)(=O)c3ccc(F)cc3)n2)cc1
active: HCT-15 colon 2.92% | SK-MEL-5 melanoma -59.6% | UACC-62 melanoma -34.4% | LOX IMVI melanoma 6.15%
inactive: HT29 colon 20% | SNB-75 CNS 40.4% | SNB-19 CNS 42.6% | U251 CNS 26.1% | PC-3 prostate 21.1% | SK-MEL-28 melanoma 11.5%

COc1ccc(-c2nc3sccn3c2-c2ccnc(NCCNS(=O)(=O)c3ccc(C(F)(F)F)cc3)n2)cc1
active: HCT-15 colon 9.19% | PC-3 prostate 9.86% | SK-MEL-5 melanoma -94.1% | UACC-62 melanoma 0.0074% | LOX IMVI melanoma 2.4%
inactive: HT29 colon 14.5% | SNB-75 CNS 29.5% | SNB-19 CNS 34.2% | U251 CNS 15.4% | SK-MEL-28 melanoma 13.9%

C=CCn1c(C)nc2ccc(Nc3nc(Nc4ccc(F)cc4)nc4ccccc34)cc21
inactive: HCT-15 colon 34.5% | HT29 colon 18.7% | SNB-75 CNS 54.6% | SNB-19 CNS 96.5% | U251 CNS 59.6% | PC-3 prostate 42.1% | SK-MEL-5 melanoma 33.3% | UACC-62 melanoma 63.2% | LOX IMVI melanoma 45.3% | SK-MEL-28 melanoma 72%

CCCCCCCCCCC/C=C\C[C@H](O)C/C=C1/C(=O)C=C[C@@H]1C/C=C\CCCC(=O)OC
inactive: SNB-19 CNS 18.2%
active: HCT-15 colon -43% | HT29 colon -22.5% | SNB-75 CNS -4.49% | U251 CNS -69% | PC-3 prostate -20% | SK-MEL-5 melanoma -85.3% | UACC-62 melanoma -39.9% | LOX IMVI melanoma -92.4% | SK-MEL-28 melanoma -20.4%

COc1cc(CNC(=O)CSc2nc3ccccc3c(=O)n2Cc2cc(OC)c(OC)c(OC)c2)cc(OC)c1OC
inactive: HCT-15 colon 97.4% | HT29 colon 108% | SNB-75 CNS 89.2% | SNB-19 CNS 92.5% | U251 CNS 98% | PC-3 prostate 97.4% | SK-MEL-5 melanoma 93.7% | UACC-62 melanoma 86.8% | LOX IMVI melanoma 99.9% | SK-MEL-28 melanoma 102%

Cc1oc2nc[nH]c(=O)c2c1C(=O)/C=C/c1ccc(Cl)cc1Cl
inactive: HCT-15 colon 50.6% | HT29 colon 30.4% | SNB-75 CNS 44.6% | SNB-19 CNS 84% | U251 CNS 85.1% | PC-3 prostate 59.2% | SK-MEL-5 melanoma 81.6% | UACC-62 melanoma 53.5% | LOX IMVI melanoma 52.2% | SK-MEL-28 melanoma 89.1%

O=S(=O)(NCCCNc1cc(-c2cn(-c3ccccc3)nc2-c2cccc(O)c2)ccn1)c1ccc(Br)cc1
active: HCT-15 colon -18.7% | HT29 colon -24.4% | U251 CNS 4.89% | PC-3 prostate 4.26% | SK-MEL-5 melanoma -56.3% | UACC-62 melanoma -5.16% | LOX IMVI melanoma -29.5% | SK-MEL-28 melanoma -36.2%
inactive: SNB-75 CNS 25.8% | SNB-19 CNS 27.3%

CCCOC(=O)C1(O)CCCC1
inactive: HCT-15 colon 93.9% | HT29 colon 96.3% | SNB-75 CNS 80.9% | SNB-19 CNS 108% | U251 CNS 104% | PC-3 prostate 96.9% | SK-MEL-5 melanoma 99.4% | UACC-62 melanoma 105% | LOX IMVI melanoma 108% | SK-MEL-28 melanoma 99.2%

O=C(CN1CCN(c2cc3c(cc2F)c(=O)c(C(=O)O)cn3C2CC2)CC1)Nc1ccc(C(=O)/C=C/c2ccccc2)cc1
active: LOX IMVI melanoma 5.67%
inactive: HCT-15 colon 56.8% | HT29 colon 11.4% | SNB-75 CNS 61.8% | SNB-19 CNS 40.3% | U251 CNS 14.9% | PC-3 prostate 55.2% | SK-MEL-5 melanoma 13.6% | UACC-62 melanoma 35.5% | SK-MEL-28 melanoma 85.7%

CC/C=C\C[C@H]1C/C=C2/C(=O)C(Cl)=C[C@@H]2C/C=C\CCCC(=O)O1
active: HCT-15 colon -90.8% | HT29 colon -55.6% | SNB-75 CNS -19.9% | SNB-19 CNS -40.2% | U251 CNS -79.2% | PC-3 prostate -69.9% | SK-MEL-5 melanoma -62.6% | UACC-62 melanoma -53.1% | LOX IMVI melanoma -91.4% | SK-MEL-28 melanoma -43%
